# Assay results from PubChem BioAssay AID2585 (National Center for Advancing Translational Sciences (NCATS), 2010).
# This is one part of the list. Inconclusive results are not listed. Active and inactive are the calls of the source. The call rests on the fitted dose curve; in most records, active means well fitted inhibition curve with a large enough effect; inconclusive means small, poorly fitted or top-dose-only effect; inactive means no such curve, though single readings can be large or run the other way.
# Molecular target: RecQ-like DNA helicase BLM (Homo sapiens) (UniProt P54132)
# Experiment: qHTS Confirmation Assay for Inhibitors of Bloom's syndrome helicase (BLM); further: nearly all actives have a fitted effect of over 45% in size
# Conditions: BLM DNA unwinding, fluorescence quenching, biochemical
# Source text: Survival of cells and the faithful propagation of the genome depend on elaborate mechanisms of detecting and repairing DNA damage. Treatment of advanced cancer relies on radiation therapy or chemotherapy, which kill cancer cells by causing extensive DNA damage. It is often found, that cancer cells develop resistance to therapy through enhanced activity of DNA repair functions; this has led to an increased interest in developing drugs that interfere with DNA repair, which could sensitize cancer cells to conventional therapy. This validation qHTS assay pertains to human BLM, which is important in resolving abnormal DNA structures formed during replication or homologous recombination. Shutting down the expression of BLM leads to chromosomal instability and higher radiation sensitivity in cultured cells. The validation assay was a fluorescence quenching based kinetic qHTS for BLM Helicase DNA unwinding. The activity was measured as ATP-dependent separation of a 20-bp DNA duplex extended by 30-nt single-stranded tails (forked duplex). The forked DNA substrate was tagged with rhodamine fluorophore (carboxytetramethyl rhodamine, TAMRA) and BHQ-2 (Black Hole Quencher 2) dark quencher. Strand separation results in an increase in the fluorescence of TAMRA (excitation 525 nm, emission 598 nm). […]
# Potency means the concentration at half of the fitted maximal effect.
# RecQ-like DNA helicase BLM (Homo sapiens), sequence (P54132 whole entry, looked up): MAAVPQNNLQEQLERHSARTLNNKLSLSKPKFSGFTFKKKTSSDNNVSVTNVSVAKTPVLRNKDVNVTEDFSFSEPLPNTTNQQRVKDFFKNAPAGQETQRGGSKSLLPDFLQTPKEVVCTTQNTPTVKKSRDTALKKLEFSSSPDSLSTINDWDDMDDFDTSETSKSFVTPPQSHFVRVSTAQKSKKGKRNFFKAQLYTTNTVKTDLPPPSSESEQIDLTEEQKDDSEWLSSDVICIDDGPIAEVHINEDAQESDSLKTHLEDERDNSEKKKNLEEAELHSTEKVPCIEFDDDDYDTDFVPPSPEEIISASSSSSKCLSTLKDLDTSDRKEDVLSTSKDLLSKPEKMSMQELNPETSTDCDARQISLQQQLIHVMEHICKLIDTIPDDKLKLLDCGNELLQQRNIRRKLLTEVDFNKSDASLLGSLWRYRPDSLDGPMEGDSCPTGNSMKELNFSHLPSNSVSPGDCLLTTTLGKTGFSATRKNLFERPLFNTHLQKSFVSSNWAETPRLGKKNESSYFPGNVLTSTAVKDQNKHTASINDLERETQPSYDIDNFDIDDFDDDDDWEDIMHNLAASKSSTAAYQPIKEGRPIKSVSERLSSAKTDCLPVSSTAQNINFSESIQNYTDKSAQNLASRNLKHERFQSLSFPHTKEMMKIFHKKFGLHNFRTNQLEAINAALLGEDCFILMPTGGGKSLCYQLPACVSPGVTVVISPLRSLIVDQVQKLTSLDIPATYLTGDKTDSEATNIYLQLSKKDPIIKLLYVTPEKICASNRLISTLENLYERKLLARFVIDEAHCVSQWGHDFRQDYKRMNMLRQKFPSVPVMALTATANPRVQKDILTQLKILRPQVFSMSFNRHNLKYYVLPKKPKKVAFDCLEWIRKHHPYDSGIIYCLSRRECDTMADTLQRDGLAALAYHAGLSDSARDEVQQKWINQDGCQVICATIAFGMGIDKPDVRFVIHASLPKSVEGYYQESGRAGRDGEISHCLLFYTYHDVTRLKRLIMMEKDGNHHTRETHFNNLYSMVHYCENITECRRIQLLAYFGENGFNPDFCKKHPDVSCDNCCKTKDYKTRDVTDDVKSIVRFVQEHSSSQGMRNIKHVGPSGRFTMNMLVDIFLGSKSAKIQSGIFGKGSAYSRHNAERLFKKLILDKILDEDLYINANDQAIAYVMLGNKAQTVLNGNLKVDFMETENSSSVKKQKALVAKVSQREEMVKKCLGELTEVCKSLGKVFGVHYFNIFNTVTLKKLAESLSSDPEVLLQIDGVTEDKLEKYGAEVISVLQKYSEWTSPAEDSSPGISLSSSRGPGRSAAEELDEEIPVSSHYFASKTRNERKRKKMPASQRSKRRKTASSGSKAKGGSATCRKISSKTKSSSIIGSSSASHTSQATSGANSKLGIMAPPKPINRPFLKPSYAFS
structure (smiles),measurement,value
O=C(O)c1cc[c]([Sb](=[O])([OH])[OH])cc1[N+](=O)[O-],Potency,8.57 µM (active)
